The text below walks through data of PubChem BioAssay (NCATS).

In one assay the test system is 3D7. Briefly: qHTS profiling for inhibitors of Plasmodium falciparum proliferation (AID 504749). Further: nearly all actives have a fitted effect of over 60% in size. The note with it: P. falciparum in erythrocytes, SYBR Green DNA, 72 h; series mostly up to 28.7 µM. Put shortly: (§1)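 Quantitative HTS: compounds pinned into medium, infected erythrocytes added (0.3% parasitemia, 2.5% hematocrit), 72 h culture at 37 C under 5% CO2. Saponin/Triton lysis with SYBR Green I, overnight RT, then fluorescence read.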

Another assay deals with 7G8. The description is as above. The note with it: P. falciparum in erythrocytes, SYBR Green DNA, 72 h; series mostly up to 28.7 µM. The procedure, abridged: as §1
The test system of the next assay is ATS95. The assay is described as above. The note with it: P. falciparum in erythrocytes, SYBR Green DNA, 72 h; series mostly up to 28.7 µM. Put shortly:
as §1

The subject of the next assay is C2A. The description is as above. The note with it: P. falciparum in erythrocytes, SYBR Green DNA, 72 h; series mostly up to 28.7 µM. Put shortly: as §1
For another assay, the system named is CP217. The assay is described as above. The note with it: P. falciparum in erythrocytes, SYBR Green DNA, 72 h; series mostly up to 28.7 µM. Put shortly:
as §1

Another assay concerns CP250. The description is as above. The note with it: P. falciparum in erythrocytes, SYBR Green DNA, 72 h; series mostly up to 28.7 µM. Put shortly: as §1
A further assay concerns CP260. Described as above. The note with it: P. falciparum in erythrocytes, SYBR Green DNA, 72 h; series mostly up to 28.7 µM. Put shortly: as §1
For a further assay, the system named is CP335. Described as above. The note with it: P. falciparum in erythrocytes, SYBR Green DNA, 72 h; series mostly up to 28.7 µM. Put shortly:
as §1

The subject of the next assay is DIV14. Described as above. The note with it: P. falciparum in erythrocytes, SYBR Green DNA, 72 h; series mostly up to 28.7 µM. The procedure, abridged:
as §1

Another assay has as its system DIV17. Described as above. The note with it: P. falciparum in erythrocytes, SYBR Green DNA, 72 h; series mostly up to 28.7 µM. The procedure, abridged:
as §1

The subject of the next assay is DIV30. The assay is described as above. The note with it: P. falciparum in erythrocytes, SYBR Green DNA, 72 h; series mostly up to 28.7 µM. The procedure, abridged: as §1
The subject of another assay is P94_40. The assay is described as above. The note with it: P. falciparum in erythrocytes, SYBR Green DNA, 72 h; series mostly up to 28.7 µM. Put shortly:
as §1

Another assay relates to PAD. Described as above. The note with it: P. falciparum in erythrocytes, SYBR Green DNA, 72 h; series mostly up to 28.7 µM. Put shortly: as §1
The test system of a further assay is PC26. The description is as above. The note with it: P. falciparum in erythrocytes, SYBR Green DNA, 72 h; series mostly up to 28.7 µM. The procedure, abridged:
as §1

The subject of another assay is SC27B. The assay is described as above. The note with it: P. falciparum in erythrocytes, SYBR Green DNA, 72 h; series mostly up to 28.7 µM. Put shortly: as §1
The subject of a further assay is TAB113. The description is as above. The note with it: P. falciparum in erythrocytes, SYBR Green DNA, 72 h; series mostly up to 28.7 µM. Put shortly: as §1
Another assay relates to TAB165. Described as above. The note with it: P. falciparum in erythrocytes, SYBR Green DNA, 72 h; series mostly up to 28.7 µM. Put shortly:
as §1

Assay [1] is described as follows: S16 Schwann cell PMP22 intronic element firefly luciferase assay (AID 624032). Further: nearly all actives have a fitted effect of over 30% in size. Put shortly: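 Rat S16 Schwann cells stably carrying a PMP22 intronic element-driven Fluc reporter were seeded overnight, then exposed to compounds for 24 h at 37 °C. Luminescence was normalized to PTC124 (positive control) and DMSO (0% activity).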
The subject of another assay is CP191. Briefly: qHTS profiling for inhibitors of Plasmodium falciparum proliferation (AID 504749). Further: nearly all actives have a fitted effect of over 60% in size. The note with it: P. falciparum in erythrocytes, SYBR Green DNA, 72 h; series mostly up to 28.7 µM. Put shortly:
as §1

In another assay the test system is DFO2036. The assay is described as above. The note with it: P. falciparum in erythrocytes, SYBR Green DNA, 72 h; series mostly up to 28.7 µM. The procedure, abridged:
as §1

Inconclusive results are not listed. Activity calls are given as the source filed them. The call rests on the fitted dose curve; in most records, active means well fitted curve in the direction sought with a large enough effect; inconclusive means small, poorly fitted or top-dose-only effect, or another doubt; inactive means no such curve, though single readings can be large; an effect the other way counts as inactive or inconclusive.
Potency means the concentration at half of the fitted maximal effect.

On to `C/C(=C(/CCOC(=O)C(C)C)SS/C(CCOC(=O)C(C)C)=C(\C)N(C=O)Cc1cnc(C)nc1N)N(C=O)Cc1cnc(C)nc1N`, for which the Potency result in the assay on 3D7, in the assay with 7G8, with ATS95, in the assay with C2A, in the assay on CP217 and with CP250 was “inactive” each time. Also, the Potency result with CP260, with CP335, in the assay with DIV14, with DIV17, in the assay with DIV30 and with P94_40 was “inactive” in each case. The Potency result in the assay on PAD, in the assay with PC26, in the assay on SC27B, with TAB113 and in the assay on TAB165 was “inactive” in each case.
Consider `CCCCC(=O)OC1CCC2C3CCc4cc(O)ccc4C3CC[C@]12C` (some centres undefined), for which the Potency result in the assay with 3D7, in the assay on C2A, in the assay on CP217, in the assay on CP250, with CP260 and in the assay with DIV30 was “inactive” throughout. Moreover, the Potency entry in the assay with PC26 is “inactive”.
For the compound `CC1(C)SC2[C@@H](N=CN3CCCCCC3)C(=O)N2[C@H]1C(=O)O` (some centres undefined), the Potency result (in [1]; with 3D7; in the assay on ATS95; in the assay with C2A; with CP191; in the assay with CP217) was “inactive” each time. The Potency result in the assay on CP250, in the assay on CP260, in the assay on CP335, in the assay on DFO2036, in the assay with DIV17 and in the assay on DIV30 was “inactive” throughout. Further, the Potency result with PC26 and in the assay on SC27B was “inactive” throughout.
Regarding `CNC1CCc2cc(OC)c(OC)c(OC)c2-c2ccc(OC)c(=O)cc21` (centres undefined), the Potency entry in the assay on ATS95, with C2A, with CP191, in the assay on CP217, in the assay on CP250 and with CP260 was “inactive” each time. The Potency result in the assay with CP335, with DFO2036, in the assay on P94_40, in the assay with PAD, in the assay with PC26 and in the assay with SC27B was “inactive” each time. The Potency entry in the assay on TAB113 and in the assay with TAB165 was “inactive” each time.
`OCC(O)C(O)C(O)C(O)CO` (centres undefined): the Potency result (in [1]; in the assay with 3D7; with 7G8; in the assay on ATS95; in the assay with C2A; in the assay on CP191) was “inactive” in each case. Also, the Potency result with CP217, with CP250, with CP260, in the assay with CP335, in the assay with DFO2036 and in the assay with DIV14 was “inactive” throughout. For the same compound, the Potency entry in the assay on DIV17, in the assay on DIV30, with P94_40, in the assay with PAD, in the assay on PC26 and with SC27B was “inactive” in each case. Further, the Potency entry in the assay on TAB113 and with TAB165 was “inactive” in each case.
For the compound `CCC1OC(=O)C[C@H](O)C(C)[C@@H](O[C@@H]2OC(C)C(O)C(N(C)C)C2O)C(CCN2CC(C)CC(C)C2)CC(C)C(=O)/C=C/C(C)=C\[C@@H]1COC1OC(C)C(O)C(OC)C1OC` (some centres undefined), the Potency entry (in assay [1]; with 3D7) was “inactive” in each case. The Potency with C2A is 10 µM (active); in the assay with CP191 it was 6.31 µM (active); in the assay on CP260 it was 11.2 µM (active); in the assay with CP335, 9.53 µM (active).
Turning to `CCC(C)C(N)C(=O)O` (centres undefined), the Potency entry (in assay [1]; in the assay with 3D7; in the assay with 7G8; with ATS95; in the assay on C2A; in the assay on CP191) was “inactive” throughout. In addition, the Potency entry in the assay on CP217, in the assay on CP250, in the assay with CP260, with CP335, in the assay with DFO2036 and with DIV14 was “inactive” throughout. In addition, the Potency result in the assay with DIV17, in the assay with DIV30, in the assay on P94_40, in the assay on PAD, in the assay with PC26 and in the assay with SC27B was “inactive” throughout. Further, the Potency result in the assay with TAB113 and in the assay with TAB165 was “inactive” each time.
With `CC(C)CCCC(C)C1CC(=O)C2=C3CCC4CC(O)CCC4(C)C3CCC21C` (centres undefined), the Potency result in the assay on ATS95, in the assay with C2A, with CP191, in the assay on CP217, in the assay on CP250 and in the assay with DFO2036 was “inactive” in each case. Also, the Potency result in the assay on DIV14, in the assay on DIV17, in the assay with DIV30, in the assay with P94_40, in the assay with PAD and in the assay on PC26 was “inactive” throughout. In addition, the Potency entry with SC27B and in the assay on TAB165 was “inactive” each time.
Consider `C=C1CC2C3C=C(C)C4=CC(=O)CCC4(C)C3CCC2(C)[C@@]1(OC(C)=O)C(C)=O` (some centres undefined), for which, in the assay with 7G8, the Potency was 12.6 µM (active). In addition, the Potency result in the assay on C2A, in the assay with CP250 and with SC27B was “inactive” throughout.
As to `COc1ccc(C(=O)/C(Br)=C/C(=O)O)cc1`, the Potency is 14.4 µM (active) in [1] and 10 µM (active) in the assay on 7G8. Besides, the Potency entry in the assay on C2A, in the assay on CP250, with CP260, in the assay on DFO2036, in the assay on DIV14 and in the assay on P94_40 was “inactive” in each case. Moreover, the Potency result in the assay with PAD and in the assay on PC26 was “inactive” throughout.
As to `CC1(C)O[C@@H]2C[C@H]3[C@@H]4CCC5=CC(=O)C=C[C@]5(C)[C@H]4C(O)C[C@]3(C)[C@]2(C(=O)CO)O1` (some centres undefined), the Potency entry (in assay [1]; in the assay with 3D7; with ATS95; in the assay with C2A; in the assay with CP191; in the assay on CP217) was “inactive” in each case. The Potency entry in the assay with CP250, in the assay on CP335, with DFO2036, in the assay on DIV14, with DIV30 and in the assay with P94_40 was “inactive” in each case. Further, the Potency entry with PC26 and in the assay on TAB113 was “inactive” each time.
Turning to `Nc1nc(Cl)nc2c1ncn2[C@@H]1O[C@H](CO)[C@H](O)C1F` (some centres undefined), the Potency in [1] was 0.907 µM (active). Also, the Potency entry in the assay with 3D7, in the assay on ATS95, in the assay with C2A, in the assay with CP191, with CP217 and in the assay with CP250 was “inactive” in each case. The Potency result in the assay on CP260, in the assay with CP335, with DFO2036, in the assay on DIV14, in the assay with DIV17 and in the assay with DIV30 was “inactive” each time. Moreover, the Potency result in the assay on P94_40, in the assay on PAD, in the assay with PC26, in the assay with SC27B, in the assay on TAB113 and in the assay with TAB165 was “inactive” in each case.
`C[C@H](CN1c2ccccc2Sc2cccnc21)N(C)C`: the Potency result in [1] was “inactive”. Besides, the Potency is 11.2 µM (active) with ATS95; 8.91 µM (active) in the assay on CP260; 6.01 µM (active) with CP335; 11.2 µM (active) in the assay on DFO2036; 4.78 µM (active) in the assay with DIV14; 4.78 µM (active) with DIV17. In addition, the Potency is 8.91 µM (active) in the assay with SC27B, 12.6 µM (active) in the assay on TAB113 and 11.2 µM (active) in the assay with TAB165.
For the compound `C/C=C1/NN(CCCN2CCN(c3cccc(Cl)c3)CC2)C(=O)N1CCOc1ccccc1`, the Potency result with 3D7, with ATS95, with C2A, in the assay with CP217, with CP250 and with CP260 was “inactive” throughout. The Potency result in the assay on DFO2036, in the assay with P94_40, in the assay on PAD, in the assay on SC27B and with TAB113 was “inactive” throughout.
In the case of `C[C@]12CCC(=O)C=C1[C@@H]1C[C@H]1[C@H]1[C@@H]3[C@@H]4C[C@H]4[C@@]4(CCC(=O)O4)[C@@]3(C)CC[C@@H]12`, the Potency result in the assay with ATS95, in the assay with C2A, in the assay with CP191, in the assay with CP217, in the assay on CP250 and in the assay on CP260 was “inactive” in each case. For the same compound, the Potency result in the assay with CP335, in the assay on DFO2036, with DIV17, with P94_40, in the assay with PC26 and in the assay on SC27B was “inactive” throughout. The Potency result in the assay on TAB113 and in the assay with TAB165 was “inactive” throughout.
